Reference: PubChem BioAssay AID939 (National Center for Advancing Translational Sciences (NCATS), 2007)
Results filed as inconclusive are left out. A call without a number means that no potency is given here. Calls of active or inactive are those of the source. The call rests on the fitted dose curve; in most records, active means well fitted activation curve with a large enough effect in the main read-out, with a control signal flat; inconclusive means small, poorly fitted or top-dose-only effect, or effect the other way, or a change in a side signal; inactive means no such curve, though single readings can be large or run the other way.

target: Thyrotropin receptor (Homo sapiens) (UniProt P16473); experiment: Confirmation Concentration-Response Assay for Agonists of the Thyroid Stimulating Hormone Receptor; settings: HEK293 TSHR-CNG cells, membrane potential dye, cAMP; series mostly up to 25.6 µM
Sequence (P16473 whole entry, looked up): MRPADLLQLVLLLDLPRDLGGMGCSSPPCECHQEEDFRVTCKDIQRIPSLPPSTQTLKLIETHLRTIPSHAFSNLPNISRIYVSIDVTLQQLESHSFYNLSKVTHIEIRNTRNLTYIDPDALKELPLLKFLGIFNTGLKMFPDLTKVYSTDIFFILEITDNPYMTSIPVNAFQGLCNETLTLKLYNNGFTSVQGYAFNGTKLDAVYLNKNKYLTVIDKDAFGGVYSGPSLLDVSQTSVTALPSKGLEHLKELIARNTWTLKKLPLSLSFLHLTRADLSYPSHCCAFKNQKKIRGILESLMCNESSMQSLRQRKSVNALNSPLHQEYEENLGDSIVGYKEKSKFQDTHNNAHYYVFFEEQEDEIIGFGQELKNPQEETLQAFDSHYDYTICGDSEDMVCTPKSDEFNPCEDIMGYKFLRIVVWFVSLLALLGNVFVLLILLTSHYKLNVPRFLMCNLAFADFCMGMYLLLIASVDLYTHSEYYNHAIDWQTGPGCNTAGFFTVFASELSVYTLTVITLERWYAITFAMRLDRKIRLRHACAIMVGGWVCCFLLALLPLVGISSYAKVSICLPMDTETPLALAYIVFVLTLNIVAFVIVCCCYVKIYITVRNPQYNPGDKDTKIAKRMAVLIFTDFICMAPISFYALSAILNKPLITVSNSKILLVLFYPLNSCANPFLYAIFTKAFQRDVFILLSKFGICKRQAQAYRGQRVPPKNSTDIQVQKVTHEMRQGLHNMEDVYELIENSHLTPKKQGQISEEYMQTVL
Description: NIH Chemical Genomics Center [NCGC] NIH Molecular Libraries Screening Centers Network [MLSCN] MLSCN Grant: 1 X01 MH080680-01 PI Name: Dr. Marvin Gershengorn, NIH NCGC Assay Overview: Thyroid Stimulating Hormone Receptor TSH is an alpha/beta heterodimeric glycoprotein hormone secreted from the anterior pituitary gland which belongs to the glycoprotein hormone family. The actions of TSH are mediated by a seven-transmembrane receptor, which upon TSH binding couples preferentially to the G-alpha (s) protein (Gs), resulting in activation of adenylate cyclase and increase in cyclic adenosine 3', 5' monophosphate (cAMP). The TSH receptor (THSR) is mainly expressed in thyroid follicular cells and regulates their growth and function. Recombinant TSH is used to activate TSHR in patients with thyroid cancer receiving thyroid hormone suppression therapy and to screen for residual tumor after surgery, but it is expensive and must be administered intramuscularly. An orally active small molecule TSHR agonist would serve as an invaluable research tool for studying TSHR pharmacology and physiology, and would have multiple advantages in therapeutic settings. However, no selective small molecule agonist of the TSH receptor exists, and no small molecule screen for TSHR agonists has ever been reported. This cell based assay utilized a cyclic nucleotide gated ion channel (CNG) as a biosensor for cAMP induction by potential TSHR agonists. TSHR cell line HEK 293 cells stably expressing the TSHR as well as a modified CNG were purchased from BD biosciences. Stimulation of cAMP production causes the CNG to open and subsequent membrane depolarization to occur. A fluorescent membrane potential dye (BD biosciences) was utilized to detect cAMP stimulation in TSHR cells. The cells were maintained in DMEM medium (Invitrogen) containing 10 % FBS (Hyclone), 100 units/ml Penicillin, 100 ug/ml Streptomycin (Invitrogen), and 250 ug/ml Geneticin (Invitrogen) and 1 ug/ml Puromycin (Invitrogen) at 37C in 5% CO2. HEK 293 cells expressing CNG but without TSHR (parental cells) were used in concert to control for compounds signaling through endogenous receptors and targets of HEK 293 cells.
NCGC Assay Protocol Summary: High Throughput Screening. Freshly passaged cells (TSHR or parental) were dispensed into 1536-well assay plates at 4 ul/well in DMEM containing phenol red (Invitrogen), 10% FCS (Hyclone), and 100 units/ml Penicillin, 100 ug/ml Streptomycin (Invitrogen) and incubated at 37 C with 5% CO2 for 20 to 36 hrs before the robotic screening. The screen was initiated by addition of 4 ul/well membrane potential dye containing 100 uM RO 20-1724 (Sigma Aldrich), followed by 60 min incubation at room temperature to allow for dye equilibration across the cell membrane. 23 nl/well compound or control was then added to the assay plates, which were incubated for additional 30 min before reading a Envision fluorescence plate reader (Perkin Elmer) in bottom-read mode for fluorescence intensity (emission at 590 nm). Keywords: Thyroid-stimulating hormone TSH, TSHR, TSHR agonist, quantitative high throughput screening, qHTS, HTS, probe identification, CNG, cAMP, cyclic nucleotide gated ion channel PubChem
Potency means the concentration at half of the fitted maximal effect.

Compound | Potency
COc1cc(/C=N/n2c(SC)nnc(C(C)(C)C)c2=O)ccc1O | inactive
CCOc1ccc(N(CC(=O)Nc2ccc(C)cc2)S(=O)(=O)c2c(C)noc2C)cc1 | inactive
COC(=O)C1=C(C)OC(N)=C(C#N)C1C1CCCCC1 (stereo not given) | 6.31 µM (active)
Cc1ccc(S(=O)(=O)N2CCC(C(=O)NCCCN3CCCCCC3)CC2)cc1 | inactive
C=CCn1c(COc2ccccc2F)nnc1SCC(=O)N1CC(=O)Nc2ccccc21 | inactive
Nc1ccc2c(c1)COc1ccccc1O2 | inactive
O=S1(=O)N=C(Oc2ccccc2)c2ccccc21 | inactive
Cn1cccc1Cc1nnc(SCC(N)=O)n1CCc1ccccc1 | inactive
O=C1c2ccccc2C(=O)N1Cc1nc(-c2ccccc2)no1 | inactive
CSc1nc(NC(C)(C)C)nc(Oc2ccc(=O)[nH]n2)n1 | inactive
COc1cc(OC)cc(-c2nnc(SCC(=O)N(C(C)C)C(C)C)o2)c1 | 12.6 µM (active)
Cc1onc(-c2ccccc2Cl)c1C(=O)Nc1ccc(-n2nncc2-c2ccco2)cc1 | 12.6 µM (active)
Cc1occc1-c1nnc(SCC(=O)Nc2ccccc2)n1C(C)c1ccccc1 (stereo not given) | 12.6 µM (active)
CCc1ccccc1NC1=NCC(=O)N1Cc1ccc(OC)cc1 | 12.6 µM (active)
COc1ccc(C(=O)N(Cc2ccco2)Cc2cccs2)c(O)c1 | 1 µM (active)
Cc1ccc(C)c(Cn2c(C(C)O)nc3ccccc32)c1 (stereo not given) | 3.98 µM (active)
Oc1ccccc1Cn1c(-c2ccccc2O)nc2ccccc21 | 12.6 µM (active)
CCC(C)(C)n1nnnc1CN(Cc1ccco1)Cc1cc2cc3c(cc2[nH]c1=O)OCO3 | inactive
CC(c1ccco1)N(C(=O)c1ccc(Cl)s1)c1ccccn1 (stereo not given) | 7.94 µM (active)
Cc1nc2ccc(Br)cn2c(=O)c1Cl | inactive

Compound | Potency
Nc1cc(CN2C(=O)c3ccccc3C2=O)cc(Cl)c1O | inactive
COC(=O)c1cc(NC2c3ccccc3C(=O)N2c2cccnc2)cc(C(=O)OC)c1 (stereo not given) | 12.6 µM (active)
NC(=O)c1nsc(C(=O)N(CC(=O)NCc2ccc3c(c2)OCO3)C2CCCCC2)c1N | 1.26 µM (active)
O=C1C=C(NCc2ccccc2)C2(CCCCC2)O1 | inactive
O=S(=O)(c1ccccc1)N1CCN(C2CCN(Cc3ccccc3)CC2)CC1 | inactive
COc1cccc(C(c2nnnn2Cc2ccccc2)N2CCN(C(=O)c3ccco3)CC2)c1OC (stereo not given) | inactive
CC(=O)N1CCCc2cc(S(=O)(=O)N(CC(C)C)CC(C)C)ccc21 | 12.6 µM (active)
CCOC(=O)c1cnc(-n2nc(C)cc2C)nc1-n1nc(C)cc1C | inactive
COC(=O)C1=C(C)OC(N)=C(C#N)C1c1c(C)nn(-c2ccccc2)c1Cl (stereo not given) | 7.94 µM (active)
Cc1oc(-c2cccc(Cl)c2)nc1CN1CCCC(C(=O)NC(C)c2ccc3c(c2)OCCO3)C1 (stereo not given) | inactive
CCOC(=O)CSc1nnc(NC(=O)c2cccc(S(=O)(=O)N3CCCCC3)c2)s1 | inactive
COc1cc2c(N3CCOCC3)cc(O)c(CC(=O)Nc3ccccc3)c2cc1OC | inactive
Cc1cccc(NC(=O)CSc2nnc(-c3ccccc3)n2N)c1C | inactive
Cc1onc(-c2ccccc2)c1C(=O)N1CCCSC1=Nc1ccccc1 | 7.94 µM (active)
Cc1ccc(S(=O)(=O)NC(=O)Nn2c(C)nnc2C)cc1 | inactive
COc1ccc(-c2ccc(-c3noc(C)n3)c(OC)n2)cc1 | inactive
CCn1c(=O)c(C(=O)CN2CCCc3ccccc32)c(N)n(Cc2ccccc2)c1=O | inactive
COc1cccc(C2CC(c3ccccc3OC)n3nc(N)nc3N2)c1 (stereo not given) | inactive
Cc1cnc(NC(=O)c2ccc3c(c2)C(=O)N(Cc2ccco2)C3=O)s1 | inactive
NC(=O)c1nsc(C(=O)N(CC(=O)NCc2ccc3c(c2)OCO3)C2CCCC2)c1N | 12.6 µM (active)
